Results reported in PubChem BioAssay (NCATS).
Calls of active or inactive are those of the source. The call rests on the fitted dose curve; in most records, active means well fitted curve in the direction sought with a large enough effect; inconclusive means small, poorly fitted or top-dose-only effect, or another doubt; inactive means no such curve, though single readings can be large or run the other way.

biological target: Hexokinase-4 (Homo sapiens) + Glucokinase regulatory protein (Homo sapiens) (UniProt P35557+Q14397); assay: qHTS assay for inhibitors of recombinant human GCK-GKRP interaction: HTRF assay (AID 743207); settings: recombinant GCK-GKRP HTRF binding, 60 min, with sorbitol-6-phosphate; series mostly up to 57.5 µM; activity change, negative = inhibition: at the top concentration;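 further: 0% = DMSO with GCK present and -100% = DMSO wells lacking GCK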
Sequence (P35557 whole entry, looked up): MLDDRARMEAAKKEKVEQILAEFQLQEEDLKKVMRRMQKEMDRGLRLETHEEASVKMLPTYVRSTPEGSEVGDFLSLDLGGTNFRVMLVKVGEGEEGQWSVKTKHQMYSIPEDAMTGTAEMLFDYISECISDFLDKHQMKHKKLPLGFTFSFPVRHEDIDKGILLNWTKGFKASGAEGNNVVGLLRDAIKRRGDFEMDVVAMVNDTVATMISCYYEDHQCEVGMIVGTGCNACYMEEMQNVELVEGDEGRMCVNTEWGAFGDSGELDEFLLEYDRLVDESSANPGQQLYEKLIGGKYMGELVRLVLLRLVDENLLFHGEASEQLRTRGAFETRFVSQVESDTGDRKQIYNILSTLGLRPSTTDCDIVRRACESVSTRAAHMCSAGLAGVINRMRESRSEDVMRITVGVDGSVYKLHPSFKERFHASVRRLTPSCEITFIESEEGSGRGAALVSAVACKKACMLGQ
Sequence (Q14397 whole entry, looked up): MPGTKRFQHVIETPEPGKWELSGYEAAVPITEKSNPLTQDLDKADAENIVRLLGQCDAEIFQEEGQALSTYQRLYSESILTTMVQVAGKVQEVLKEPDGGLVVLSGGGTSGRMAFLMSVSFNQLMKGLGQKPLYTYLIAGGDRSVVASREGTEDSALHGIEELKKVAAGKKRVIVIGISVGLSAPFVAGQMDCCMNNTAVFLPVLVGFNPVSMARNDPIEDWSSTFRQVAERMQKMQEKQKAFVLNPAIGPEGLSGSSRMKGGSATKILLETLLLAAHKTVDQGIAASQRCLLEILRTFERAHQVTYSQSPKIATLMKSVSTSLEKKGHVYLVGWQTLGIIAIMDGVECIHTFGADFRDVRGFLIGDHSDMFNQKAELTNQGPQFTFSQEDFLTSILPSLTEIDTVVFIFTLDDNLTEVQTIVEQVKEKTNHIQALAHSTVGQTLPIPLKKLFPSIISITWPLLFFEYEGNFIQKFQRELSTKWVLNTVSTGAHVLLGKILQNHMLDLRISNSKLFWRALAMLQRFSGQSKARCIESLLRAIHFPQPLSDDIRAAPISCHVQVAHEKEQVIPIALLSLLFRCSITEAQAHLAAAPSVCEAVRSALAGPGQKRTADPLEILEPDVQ
Source text: Glucokinase (GCK) is a glucose sensor in hepatocytes and pancreatic beta-cells. Hepatic GCK is regulated by glucokinase regulatory protein (GKRP), which is predominantly localized to the liver. GKRP binds to GCK inhibiting its activity in the fasting state while in the presence of glucose the GKRP is displaced. There is an additional layer of regulation by fructose 1-phosphate and fructose 6-phosphate, which inhibit and enhance the GCK-GKRP interaction, respectively. GCK plays a role in glucose homeostasis and there is an interest in the development of strategies to activate GCK to lower blood glucose levels in type 2 diabetes. To date the majority of effort has focused on direct activation of GCK and the assays developed herein look to activate GCK by inhibiting its binding to GKRP. A compound that inhibits the interaction of GCK with GKRP could be important for the treatment of diabetes and can also be used as a tool compound to further elucidate GCK-GKRP biology. To that end, we have developed an HTS biochemical assay using HTRF technology for to interrogate the GCK-GKRP interaction. This assay was screened against a small compound library to look for modulators of activity.
3 uL of 5 nM GST-GCK and 5 nM FLAG-GKRP proteins with 2 uM S6P (columns 1-2, 4-48; Millipore, Billerica, MA) are dispensed into Greiner, white solid-bottom 1536-well assay plates; columns 3 receive buffer without GCK as a control for maximum inhibition. Buffer contains 2 mM MgCl2, 25 mM KCl, 25 mM Hepes, 1 mM DTT, 0.1% Tween 20 and 0.025% BSA and the pH was adjusted to 7.1. Compounds (23 nL) are then transferred via Kalypsys pin tool equipped with 1536-pin array (10 nL slotted pins, V&P Scientific, San Diego, CA). The library compounds are in columns 5-48 and columns 1-4 serve as controls with DMSO in columns 1 and 3 and 26 mM 1:1.5 fold serial of gluckokinase activator (GKA-EMD) in column 2 and 26 mM of the glucokinase activator (GKA-EMD) in column 4. Following addition of compound, 1 uL of detection antibodies (anti-Flag XL 665 and anti-GST K in reconstitution buffer from Cisbio, Bedford, MA; 0.7 ng/well and 0.0945 ng/well, respectively) is added, and the mixture is allowed to equilibrate for 60 minutes at room temperature. Data are normalized to DMSO-treated control columns with (maximum signal) and without (minimum signal) enzyme. Plates were read on an Envision plate reader (PerkinElmer, Shelton, CT, USA) with excitation at 320 nm and dual-wavelength detection at the Fret donor wavelength (615 nm) and the FRET acceptor wavelength (665 nm).

Row | Structure (SMILES) | activity change, negative = inhibition
1 | CCCCCCCCCCCCCCCCCC(=O)OC(CC(=O)O)C[N+](C)(C)C (stereo not given) | -5.85% (inactive)
2 | COc1ccccc1N1CCN(CCN(C(=O)c2ccc(I)cc2)c2ccccn2)CC1 | -3.84% (inactive)
3 | Brc1c(Br)c(Br)c2n[nH]nc2c1Br | -25.1% (inactive)
4 | N.N.O=C(O)C1(C(=O)O)CCC1.[Pt] | 5.61% (inactive)
5 | NCCNC(=O)c1ncsc1-c1cccc(F)c1 | -2.75% (inactive)
6 | CC(C)ON([C@@H](C(=O)NO)C(C)C)S(=O)(=O)c1ccc(-c2ccccc2)cc1 | -7.69% (inactive)
7 | NCCSSCCN | -6.47% (inactive)
8 | S=C(S)OC1CC2CC1C1CCCC21 (stereo not given) | -4.33% (inactive)
9 | O=C(CCCCCN1CCN(c2ccccc2-c2ccccc2)CC1)NC1CCCc2ccccc21 (stereo not given) | -6.24% (inactive)
10 | N#C/C(=C\c1ccc(O)c(O)c1)C(=O)NCCCc1ccccc1 | 21.2% (inactive)
11 | CC(=O)/C=C1\C(=O)N(C)c2ccccc21 | -15.8% (inactive)
12 | CNc1ncnc2c1ncn2[C@@H]1O[C@H](CO)[C@@H](O)[C@H]1O | -10.1% (inactive)
13 | Cc1ccc(S(=O)(=O)/C=C/C#N)cc1 | -3.51% (inactive)
14 | O=C(Nc1ccccc1)c1cc([N+](=O)[O-])ccc1Cl | 2.09% (inactive)
15 | C=CC(N)CCC(=O)O (stereo not given) | 2.07% (inactive)
16 | O=c1[nH]c2cc([N+](=O)[O-])c([N+](=O)[O-])cc2[nH]c1=O | 3.11% (inactive)
17 | CCCCN1CCC(n2c(=O)[nH]c3ccccc32)CC1 | 5.82% (inactive)
18 | CN1C2CC(OC(=O)[C@H](CO)c3ccccc3)CC1C1OC12 (stereo not given in full) | -2.55% (inactive)
19 | OCC1O[C@H](O)C(Cl)C(O)C1O (stereo not given in full) | -0.86% (inactive)
20 | OC[C@H]1O[C@@H](n2cnc3c(NC4CCCCC4)ncnc32)[C@H](O)[C@@H]1O | -2.26% (inactive)

Row | Structure (SMILES) | activity change, negative = inhibition
21 | CC(C)NC[C@@H](O)c1ccc(O)c(O)c1 | -1.71% (inactive)
22 | CC1OC1P(=O)(O)O (stereo not given) | 4.33% (inactive)
23 | NC(N)=NC(=O)c1nc(Cl)c(N2CCCCCC2)nc1N | 9.85% (inactive)
24 | CCCN(CC1CC1)c1nc(C)nc(Nc2c(Cl)cc(Cl)cc2Cl)c1Cl | -9.11% (inactive)
25 | O=C1/C(=C/c2ccsc2)CC/C1=C\c1cccs1 | -7.93% (inactive)
26 | C=CC(=O)c1ccc(CCCCCC)cc1 | 10.7% (inactive)
27 | C[N+]1(C)CCC(OC(=O)C(c2ccccc2)c2ccccc2)CC1 | -4.18% (inactive)
28 | CN(C)C(N)=NCCC[C@H](N)C(=O)O | 2.81% (inactive)
29 | C[N+](C)(C)CCOP(=O)(O)OP(=O)([O-])OC[C@H]1O[C@@H](n2ccc(N)nc2=O)[C@H](O)[C@@H]1O | 0.311% (inactive)
30 | O=c1[nH]c2cc(Cl)c(Cl)cc2[nH]c1=O | 4.74% (inactive)
31 | CCN(CC)c1ncnc2c1ncn2[C@@H]1O[C@H](COP(=O)(O)OP(=O)(O)C(Br)(Br)P(=O)(O)O)[C@@H](O)[C@H]1O | -1.75% (inactive)
32 | Fc1cccc(/C=N/N=C/c2cccc(F)c2)c1 | 9.9% (inactive)
33 | Nc1nc(Nc2ccccc2)nc2c1ncn2[C@@H]1O[C@H](CO)[C@@H](O)[C@H]1O | 3.7% (inactive)
34 | Clc1ccc(N2CCN(Cc3c[nH]c4ncccc34)CC2)cc1 | -0.207% (inactive)
35 | COc1cc(SC)ccc1C(=O)N1CCC(Cc2ccccc2)CC1 | -7.66% (inactive)
36 | O=c1[nH]c2cc(C(F)(F)F)ccc2n1-c1cc(C(F)(F)F)ccc1O | 3.3% (inactive)
37 | NC(=S)c1ccc[n+]([C@@H]2O[C@@H](COP(=O)([O-])OP(=O)(O)OC[C@H]3O[C@@H](n4cnc5c(N)ncnc54)[C@H](OP(=O)(O)O)[C@@H]3O)C(O)C2O)c1 (stereo not given in full) | 14.1% (inactive)
38 | COc1cc2nc(N3CCN(C(=O)OCc4ccccc4)C(C(=O)NC(C)(C)C)C3)nc(N)c2cc1OC (stereo not given) | 6.47% (inactive)
39 | O=C1NC(=O)/C(=C/c2ccc3nccnc3c2)S1 | -13.3% (inactive)
40 | N#C/C(=C\c1c[nH]c2ccccc12)C(=O)c1ccc(O)c(O)c1 | -16.9% (inactive)
